Measurements reported in the supplement of paper PMC9262897, “Low-cost anti-mycobacterial drug discovery using engineered E. coli” (Nature Communications, 2022).
Structures can show the parent of a compound that is named as a salt. ± gives the standard deviation of the averaged measurements.

Key:
Assay in all cases: growth (OD600 after 10 h); higher = more growth (less inhibition)
[1] = system: E. coli TESEC Alr+ wild-type control; conditions: compound 0.1 mM; raw OD600 reference: median of DMSO wells 0.241, cell-free background 0.041
Experimental: (§1)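 TESEC Mtb Alr E. coli, or the Alr+ wild-type control, in 384-well plates with Prestwick library compounds at 0.1 mM and 1% DMSO, across arabinose induction levels of 1E3 to 1E7 nM. Growth is read as OD600 after 10 h at 37 °C in triplicate biological replicates.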

E. coli TESEC Mtb Alr [2] = conditions: compound 0.1 mM
Experimental: as §1

E. coli TESEC Mtb Asd = conditions: compound 0.1 mM
Experimental: (§2)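 TESEC E. coli strains in which the native enzyme is deleted and replaced by arabinose-inducible Mtb Asd, DapB, CysH or TrpD, each grown in its selective medium. Strains were screened against the Prestwick library at 0.1 mM and 1% DMSO in 384-well format at low and high arabinose induction. Growth is read as OD600 after 10 h in triplicate.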

E. coli TESEC Mtb DapB = conditions: compound 0.1 mM
Experimental: as §2

[3] = system: E. coli TESEC Alr+ wild-type control; conditions: compound 0.1 mM; raw OD600 reference: median of DMSO wells 0.49, cell-free background 0.052
Experimental: (§3)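 TESEC Mtb Alr E. coli (ΔaraC ΔtolC ΔentC Δalr ΔdadX, arabinose-inducible Mtb Alr) or the Alr+ wild-type control strain, grown in defined M9-fructose medium without D-alanine in 96-well plates with Prestwick library compounds at 0.1 mM and 1% DMSO. Low Alr induction is 0.1 µM arabinose and high induction is 10 mM arabinose.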

E. coli TESEC Mtb Alr [4] = conditions: compound 0.1 mM; remark: listed apart in the source
Experimental: as §3

[5] = arabinose 1000 nM, raw OD600 reference: median of DMSO wells 0.294, cell-free background 0.041
[6] = arabinose 10000 nM, raw OD600 reference: median of DMSO wells 0.264, cell-free background 0.041
[7] = arabinose 100000 nM, raw OD600 reference: median of DMSO wells 0.201, cell-free background 0.041
[8] = arabinose 1000000 nM, raw OD600 reference: median of DMSO wells 0.193, cell-free background 0.041
[9] = arabinose 10000000 nM, raw OD600 reference: median of DMSO wells 0.146, cell-free background 0.041
[10] = arabinose induction (level): High, raw OD600 reference: median of DMSO wells 0.331, cell-free background 0.041
[11] = arabinose induction (level): Low, raw OD600 reference: median of DMSO wells 0.417, cell-free background 0.041
[12] = arabinose induction (level): High, raw OD600 reference: median of DMSO wells […], cell-free background 0.041
[13] = arabinose induction (level): Low, raw OD600 reference: median of DMSO wells 0.227, cell-free background 0.041
[14] = arabinose 100 nM, raw OD600 reference: median of DMSO wells 0.413, cell-free background 0.052
[15] = arabinose 10000000 nM, raw OD600 reference: median of DMSO wells […], cell-free background 0.052

SMILES	growth [1]	growth (E. coli TESEC Mtb Alr [2]; [5])	growth (E. coli TESEC Mtb Alr [2]; [6])	growth (E. coli TESEC Mtb Alr [2]; [7])	growth (E. coli TESEC Mtb Alr [2]; [8])	growth (E. coli TESEC Mtb Alr [2]; [9])	growth (E. coli TESEC Mtb Asd; [10])	growth (E. coli TESEC Mtb Asd; [11])	growth (E. coli TESEC Mtb DapB; [12])	growth (E. coli TESEC Mtb DapB; [13])	growth [3]	growth (E. coli TESEC Mtb Alr [4]; [14])	growth (E. coli TESEC Mtb Alr [4]; [15])
CC[C@@]1(O)C(=O)OCc2c1cc1n(c2=O)Cc2cc3c(CN(C)C)c(O)ccc3nc2-1 [Topotecan]	0.235 ± 0.0064	0.271 ± 0.01	0.271 ± 0.0034	0.345 ± 0.039	0.127 ± 0.0043	0.183 ± 0.015	0.214 ± 0.029	0.317 ± 0.044	0.202 ± 0.067	0.178 ± 0.014	0.483 ± 0.024	0.393 ± 0.0043	0.269 ± 0.0042
CCCc1nc2c(C)cc(-c3nc4ccccc4n3C)cc2n1Cc1ccc(-c2ccccc2C(=O)O)cc1 [Telmisartan]	0.208 ± 0.0078	0.271 ± 0.02	0.291 ± 0.011	0.19 ± 0.016	0.228 ± 0.0023	0.156 ± 0.0075	0.2439 ± 0.00056	0.41 ± 0.024	0.273 ± 0.0084	0.307 ± 0.039	0.505 ± 0.043	0.283 ± 0.052	0.337 ± 0.018
O=C1c2cccc3c2[C@H](CCC3)CN1[C@@H]1CN2CCC1CC2 [Palonosetron hydrochloride]	0.212 ± 0.017	0.281 ± 0.0041	0.263 ± 0.013	0.177 ± 0.01	0.165 ± 0.0085	0.151 ± 0.0037	0.267 ± 0.049	0.279 ± 0.045	0.198 ± 0.0067	0.235 ± 0.02	0.601 ± 0.042	0.417 ± 0.011	0.307 ± 0.022
O=C(OCC(O)CO)c1ccccc1Nc1ccnc2cc(Cl)ccc12 (stereo unspecified) [Glafenine hydrochloride]	0.116 ± 0.0048	0.146 ± 0.006	0.164 ± 0.017	0.187 ± 0.026	0.102 ± 0.0023	0.144 ± 0.0045	0.253 ± 0.04	0.17 ± 0.021	0.196 ± 0.0089	0.276 ± 0.059	0.374 ± 0.0054	0.384 ± 0.022	0.149 ± 0.02
CC(=O)CCCCn1c(=O)c2c(ncn2C)n(C)c1=O [Pentoxifylline]	0.2306 ± 0.0011	0.276 ± 0.0075	0.2728 ± 0.0025	0.203 ± 0.013	0.187 ± 0.0042	0.134 ± 0.0031	0.297 ± 0.079	0.387 ± 0.029	0.2 ± 0.024	0.207 ± 0.019	0.489 ± 0.096	0.431 ± 0.0088	0.363 ± 0.006
CCC(=O)O[C@@H](O[P@](=O)(CCCCc1ccccc1)CC(=O)N1C[C@H](C2CCCCC2)C[C@H]1C(=O)O)C(C)C [Fosinopril]	0.221 ± 0.007	0.33 ± 0.0063	0.25 ± 0.015	0.281 ± 0.018	0.0879 ± 0.0031	0.154 ± 0.0039	0.185 ± 0.013	0.351 ± 0.065	0.165 ± 0.0076	0.226 ± 0.017	0.508 ± 0.076	0.334 ± 0.044	0.0696 ± 0.00091
CC(=O)N(O)CCCCCNC(=O)CCC(=O)N(O)CCCCCNC(=O)CCC(=O)N(O)CCCCCN [Deferoxamine mesylate]	0.0549 ± 0.00064	0.054 ± 0.0048	0.0561 ± 0.0031	0.0487 ± 0.0017	0.0567 ± 0.0044	0.0625 ± 0.00017	0.139 ± 0.015	0.141 ± 0.027	0.137 ± 0.021	0.13 ± 0.0032	0.1754 ± 0.0017	0.113 ± 0.046	0.0677 ± 0.0037
